Assay results as given in PubChem BioAssay AID602143 (Vanderbilt Specialized Chemistry Center, 2011).
Values joined by “and” are separate entries in the source; they are usually repeats but may differ in a detail not shown here. Equal entries are not always repeated. Unmarked numbers belong to inactive results. Active and inactive are the calls of the source. Cut-off read from the data, not from the text of the source: active = remaining activity below about 50%; inactive = the rest.

Molecular target: Phospholipase D2 (Homo sapiens) (UniProt O14939)
Assay: cellular phospholipase D2 activity inhibition – cell-based, HEK293, single concentration (AID 602143);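 note: tested at 200 nM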
Conditions: HEK293 cellular PLD2 activity, percent of control; active compounds read low

Phospholipase D2 (Homo sapiens), sequence (O14939 whole entry, looked up): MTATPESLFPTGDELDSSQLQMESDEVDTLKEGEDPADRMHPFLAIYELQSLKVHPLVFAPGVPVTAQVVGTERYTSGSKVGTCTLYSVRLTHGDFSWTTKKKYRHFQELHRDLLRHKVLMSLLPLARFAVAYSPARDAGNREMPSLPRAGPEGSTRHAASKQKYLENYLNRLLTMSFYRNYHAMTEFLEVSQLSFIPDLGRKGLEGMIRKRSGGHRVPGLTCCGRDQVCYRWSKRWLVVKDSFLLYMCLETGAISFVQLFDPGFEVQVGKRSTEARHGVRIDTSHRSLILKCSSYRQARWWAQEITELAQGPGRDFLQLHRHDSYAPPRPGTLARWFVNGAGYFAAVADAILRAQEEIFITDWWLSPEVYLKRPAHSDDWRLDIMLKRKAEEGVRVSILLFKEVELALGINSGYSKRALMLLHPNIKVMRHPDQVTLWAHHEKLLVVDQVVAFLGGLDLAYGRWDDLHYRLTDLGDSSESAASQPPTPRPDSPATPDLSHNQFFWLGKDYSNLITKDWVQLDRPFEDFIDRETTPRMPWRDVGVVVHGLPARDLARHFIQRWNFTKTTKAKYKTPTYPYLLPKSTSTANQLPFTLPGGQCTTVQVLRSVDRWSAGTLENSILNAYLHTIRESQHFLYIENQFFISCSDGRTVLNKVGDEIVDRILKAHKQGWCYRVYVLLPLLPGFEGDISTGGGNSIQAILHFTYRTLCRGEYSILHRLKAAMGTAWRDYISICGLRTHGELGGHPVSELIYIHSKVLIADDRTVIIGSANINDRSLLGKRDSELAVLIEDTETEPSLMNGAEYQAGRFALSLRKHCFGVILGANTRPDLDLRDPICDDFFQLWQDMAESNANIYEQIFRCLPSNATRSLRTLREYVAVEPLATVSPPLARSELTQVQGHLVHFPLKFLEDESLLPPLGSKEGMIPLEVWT
Phospholipase D2 (Homo sapiens), sequence (O14939 whole entry, looked up): as above

Structure (SMILES) | remaining activity
O=C(NCCN1CCC2(CC1)C(=O)NCN2c1ccc(Br)cc1)c1cnc2ccccc2c1 | 48.6% (active)
O=C(NCCN1CCC2(CC1)C(=O)NCN2c1cccc(F)c1)C12CC3CC(CC(C3)C1)C2 | 87.1%
O=C(C1CC1c1ccccc1)N1CC(N2CCC3(CC2)C(=O)NCN3c2ccccc2)C1 (configuration not stated) | 82.9%
O=C(c1ccc(F)c(F)c1)N1CCCC1CN1CCC(n2c(=O)[nH]c3ccccc32)CC1 (configuration not stated) | 124% and 114%
O=C(NCCN1CCC2(CC1)C(=O)NCN2c1ccc(Cl)cc1)c1ccc(F)cc1 | 58.4%
O=C(CCCl)NCCN1CCC2(CC1)C(=O)NCN2c1cccc(F)c1 | 87.1%
O=C(C1C[C@H]1c1ccccc1)N1CC(N2CCC(n3c(=O)[nH]c4ccccc43)CC2)C1 (some centres not stated) | 87.7%
O=C(NCCN1CCC2(CC1)C(=O)N(Cc1ccccc1)c1ccccc12)c1ccc2ccccc2c1 | 70.6%
O=C(c1ccc(F)c(F)c1)N(CCN1CCC2(CC1)C(=O)NCN2c1cccc(F)c1)C(=O)c1ccc(F)c(F)c1 | 106%
Nc1cccc(Cl)c1C(=O)NCCN1CCC2(CC1)C(=O)NCN2c1ccccc1 | 100%
COc1cccc(C(=O)NCCN2CCC3(CC2)C(=O)NCN3c2ccccc2)n1 | 60.7%
O=C(NCCN1CCC2(CC1)C(=O)NCN2c1ccccc1)c1cscn1 | 76.2%
Cc1cccc(C(=O)NCCN2CCC3(CC2)C(=O)NCN3c2ccccc2)n1 | 89%
O=C1NCN(c2ccccc2)C12CCN(CCN1CCCC1)CC2 | 84.9%
O=C(NCCN1CCC2(CC1)C(=O)NCN2c1ccc(Br)cc1)c1cc2cc(F)ccc2[nH]1 | 23.7% (active)
O=C(NCCN1CCC2(CC1)C(=O)NCN2c1ccc(F)cc1)c1cnc2ccccc2c1 | 24% (active)
CC(C)[C@@H](CN1CCC2(CC1)C(=O)NCN2c1ccccc1)NC(=O)c1cc2ccccc2[nH]1 | 25.8% (active)
O=C(NCCN1CCC2(CC1)C(=O)NCN2c1ccccc1)c1cnc2ccccc2n1 | 101%
C[C@@H](CN1CCC2(CC1)C(=O)NCN2c1ccc(F)c(F)c1)NC(=O)c1ccc2ccccc2c1 | 51.2%
COc1cc(OC)cc(C(=O)NCCN2CCC3(CC2)C(=O)NCN3c2cccc(F)c2)c1 | 84.7%
O=C(NCCN1CCC2(CC1)C(=O)NCN2c1ccc(Br)cc1)c1ccc2ccccc2c1 | 52%
NC1(CN2CCC3(CC2)C(=O)NCN3c2ccccc2)CCCC1 (tested in a mixture with another compound) | 74.2%
